In PubChem BioAssay (NCI) one finds growth inhibition data, which are given here for 39 compounds.

The panel holds about 79,000 compounds, 15% with a hit somewhere; the sample as a whole holds those more often. A number with no mark means an inactive call. Calls of active or inactive are those of the source. No stated cut-off is given here; in the data, active means growth inhibition above about 70%; inactive means the rest.

The test is described as follows: NCI Yeast Anticancer Drug Screen. Data for the wt2 strain (AID 169).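 Further: 0% = growth of vehicle-treated yeast cultures.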 The note with it: S. cerevisiae wt2 strain growth inhibition; at 100.0 µM; stronger effect = higher value. The procedure, abridged:
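Steps: yeast strain treated with compound; growth recorded; inhibition calculated relative to cultures given vehicle alone.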
On to `CCCc1cc(C(=O)OCC)cc(CCC)c1O`, for which the growth inhibition is 94% (active).

With `CC(C)[N+]([O-])(CCCNc1c2ccccc2nc2cccc([N+](=O)[O-])c12)C(C)C`, the growth inhibition is 96% (active).

As for `COc1cc2c3c(cccc3c1)C(=O)N(CCN(C)C)C2=O`, the growth inhibition is 5%.

As for `NC(=O)NN=C(CS)CS`, the growth inhibition was 46%.

With `Cc1ccc(NC(=O)/C(Cl)=C(\Cl)C(=O)O)cc1C`, the growth inhibition is 99% (active).

Regarding `CCN(CC)CC[n+]1ccc2c(C)c3[nH]c4ccc(O)cc4c3c(C)c2c1`, the growth inhibition is 26%.

`CC(CC(C)(C)[N+](C)(C)C)[N+](C)(C)C` (centres undefined): the growth inhibition is -1%.

As to `COc1ccc(OC)c2cc3ccccc3cc12`, the growth inhibition was 9%.

Take `Nc1ncncc1C(C1=C(O)COC1=O)C1=C(O)COC1=O`: the growth inhibition was 1%.

In the case of `CSC1=NNC(SC)=NN1`, the growth inhibition is 99% (active).

Regarding `Cc1c(Cl)ccc2c1S(=O)(=O)c1cccc(Cl)c1-2`, the growth inhibition was -25%.

For `[O-][n+]1c2ccc(O)cc2nc2ccc(Cl)cc21`, the growth inhibition was 61%.

For `COc1ccc2ccc3ccccc3c2c1C=O`, the growth inhibition was 77% (active).

As for `Nc1ccc2c(c1)C(=O)c1cccc(N)c1C2=O`, the growth inhibition is 72% (active).

For `O=C(c1ccc(Cl)cc1Cl)C(Cl)Cl`, the growth inhibition was 98% (active).

With `COc1cc(C(=O)/C=C/c2ccccc2O)ccc1O`, the growth inhibition is 98% (active).

With `O=Cc1cccc2ccc3ccccc3c12`, the growth inhibition was 80% (active).

As to `O=C(Nc1ccc(Cl)cc1)OCC#CCCl`, the growth inhibition is 99% (active).

In the case of `Cn1ccnc1Oc1ccc(Cl)cc1`, the growth inhibition was 99% (active).

For the compound `c1ccc2c(c1)C(=NCCCN1CCCCCC1)c1cccn1-2`, the growth inhibition was 96% (active).

Turning to `C/C(=N\O)C1CC2C=C(C#N)C1N(Cc1ccccc1)C2` (centres undefined), the growth inhibition is -2%.

Regarding `O=[N+]([O-])C(=C(Sc1ccccc1)Sc1ccccc1)C(Cl)=C(Cl)Cl`, the growth inhibition is 73% (active).

On to `CCCCCCCCCC/C=C\C(=O)O`, for which the growth inhibition was 97% (active).

`COc1ccc(N=C2C(=O)Nc3ccc(Br)cc32)cc1`: the growth inhibition is 11%.

`COc1ccccc1C(=O)OCC1CCCN2CCCCC12` (centres undefined): the growth inhibition is 98% (active).

For the compound `CC(C)(Br)C(=O)/C=C/c1ccc(Cl)c(Cl)c1`, the growth inhibition is -8%.

Turning to `Nc1ccccc1CC(O)C(=O)O` (centres undefined), the growth inhibition was 95% (active).

In the case of `CC(=O)N/N=C/C(C)(C)C(C)(C)/C=N/NC(C)=O`, the growth inhibition was 88% (active).

Take `CN(C)c1nc2sc3c(c2c(=O)o1)CCCC3`: the growth inhibition is 35%.

Regarding `CC(C)OC(=O)Oc1ccccc1OC(=O)OC(C)C`, the growth inhibition is -2%.

Consider `Cc1ccc(N)c(S)c1`, for which the growth inhibition was 99% (active).

Regarding `O=C(O)c1ccccc1NC(=S)c1ccccc1`, the growth inhibition is 42%.

For `COC(=O)c1ccc(NCC2=CC(=O)C=CC2=O)cc1O`, the growth inhibition was 92% (active).

With `NC(N)=N/N=C\c1c2ccccc2cc2ccccc12`, the growth inhibition is 96% (active).

Take `COC(=O)CSSCc1ccc([N+](=O)[O-])cc1`: the growth inhibition was 98% (active).

In the case of `CCS(=O)(=O)c1ccc(/C=C/C=N/NC(=S)NCC(C)C)cc1`, the growth inhibition was 55%.

As to `N#CC(C(=O)Nc1ccccc1)C1=C(Cl)C(=O)c2ccccc2C1=O` (centres undefined), the growth inhibition was 95% (active).

In the case of `C[C@H](CCC(=O)NN)[C@H]1CC[C@H]2[C@@H]3CC[C@@H]4C[C@H](O)CC[C@]4(C)[C@H]3CC[C@]12C`, the growth inhibition is 2%.

`CC[n+]1ccc2c(C)c3[nH]c4ccc(O)cc4c3c(C)c2c1`: the growth inhibition was 13%.
